{"source": "the OligoGym collection"}
{"target": "METTL21D", "experiment": "pooled miR-30 sensor sort-seq; sequence = guide strand", "details": "shRNA"}
{"sequence": "TAGCACTGTACCATCCCGCTTC", "sensor-assay potency score (higher = more potent)": 0.175}
{"sequence": "TATACTGCTGTAGTCGTAGCAC", "sensor-assay potency score (higher = more potent)": 0.182}
{"sequence": "TTGCAATTCCTCAAGATCGGTG", "sensor-assay potency score (higher = more potent)": -0.436}
{"sequence": "TGAACTAAGTAACCTAAGCTGG", "sensor-assay potency score (higher = more potent)": -0.584}
{"sequence": "TTGGCTTGAACAGAACCAGTGA", "sensor-assay potency score (higher = more potent)": 0.803}
{"sequence": "TTGTAGTTATTCAAAAACCTTT", "sensor-assay potency score (higher = more potent)": -1.15}
{"sequence": "TTAAACTCTGAAGACAAACTAA", "sensor-assay potency score (higher = more potent)": -0.429}
{"sequence": "TTTAAGAAGAACTTGATGCTGA", "sensor-assay potency score (higher = more potent)": 0.983}
{"target": "MET", "experiment": "pooled miR-30 sensor sort-seq; sequence = guide strand", "details": "shRNA"}
{"sequence": "TTTCTTGCCATCATTGTCCAAC", "sensor-assay potency score (higher = more potent)": -0.767}
{"sequence": "TTCATTGAAATGCACAATCAGG", "sensor-assay potency score (higher = more potent)": -0.957}
{"sequence": "TATATTAAACACTTCCTTCTTT", "sensor-assay potency score (higher = more potent)": 0.147}
{"sequence": "TATTCTTGTGTGAAAAGTCTGA", "sensor-assay potency score (higher = more potent)": 0.132}
{"sequence": "TATGTCAGCAGTATGATTGTGG", "sensor-assay potency score (higher = more potent)": 0.148}
{"sequence": "TTAAACACTTCCTTCTTTGTGG", "sensor-assay potency score (higher = more potent)": 0.061}
{"sequence": "TTGCTTTGTGCGAACACCCCGA", "sensor-assay potency score (higher = more potent)": 0.0698}
{"sequence": "TAGAATGACATTCTGGATGGGT", "sensor-assay potency score (higher = more potent)": 0.522}
{"sequence": "TTGAGTTTGCAGACTTTCCAAA", "sensor-assay potency score (higher = more potent)": -0.558}
{"sequence": "TTGATATTGAGACAACACCAGC", "sensor-assay potency score (higher = more potent)": -1.2}
{"sequence": "TGATCGAGAAACCACAACCTGC", "sensor-assay potency score (higher = more potent)": -1.33}
{"sequence": "TTCTGTGAGAATACACTCCAGA", "sensor-assay potency score (higher = more potent)": -0.115}
{"target": "MEX3D", "experiment": "pooled miR-30 sensor sort-seq; sequence = guide strand", "details": "shRNA"}
{"sequence": "TTGCCGGAGCCGCTGTAGGGGC", "sensor-assay potency score (higher = more potent)": -1.61}
{"sequence": "TTGACCGTGGAGCAGCCGCTGA", "sensor-assay potency score (higher = more potent)": -1.71}
{"sequence": "TTGGCGTGGAAGTCGCTGTCGG", "sensor-assay potency score (higher = more potent)": -0.234}
{"sequence": "TGATGTAGGTGTTTGTCTTGGC", "sensor-assay potency score (higher = more potent)": 0.554}
{"sequence": "TGGTCGGCCAGCAGCGTCGGGG", "sensor-assay potency score (higher = more potent)": -1.69}
{"sequence": "TAGGTGTTTGTCTTGGCCCGCA", "sensor-assay potency score (higher = more potent)": 0.155}
{"sequence": "TTGATGTAGGTGTTTGTCTTGG", "sensor-assay potency score (higher = more potent)": -0.318}
{"sequence": "TTGACGCTTTTCTTGCGGCTGC", "sensor-assay potency score (higher = more potent)": -0.68}
{"sequence": "TTGATCTTGCAGCCCTGGCGAC", "sensor-assay potency score (higher = more potent)": -1.24}
{"sequence": "AAGTCGAAGCCGAAGTCGCAGT", "sensor-assay potency score (higher = more potent)": -0.692}
{"sequence": "AGGAAGTCGAAGTCGAAGCCGA", "sensor-assay potency score (higher = more potent)": -1.39}
{"sequence": "TAGGTGTGCGTCCGCTGCTGGA", "sensor-assay potency score (higher = more potent)": -1.39}
{"target": "MFNG", "experiment": "pooled miR-30 sensor sort-seq; sequence = guide strand", "details": "shRNA"}
{"sequence": "TCACATAGTTGTCATCGTCCAC", "sensor-assay potency score (higher = more potent)": -0.585}
{"sequence": "AACTGTACCAGCCTCGTGCGGT", "sensor-assay potency score (higher = more potent)": -0.733}
{"sequence": "ATAGTTGTCATCGTCCACATGG", "sensor-assay potency score (higher = more potent)": -0.521}
{"sequence": "TAGTTGTCATCGTCCACATGGC", "sensor-assay potency score (higher = more potent)": -0.357}
{"sequence": "TTTGTCTGGGCTGTCGGTGAAG", "sensor-assay potency score (higher = more potent)": -0.931}
{"sequence": "TTGCACTCAATGATATAGCCCA", "sensor-assay potency score (higher = more potent)": -0.194}
{"sequence": "TCGAACTCAGCAGCCATCTTGC", "sensor-assay potency score (higher = more potent)": -1.05}
{"sequence": "TCGGTGAAGACAAATGTCTGTT", "sensor-assay potency score (higher = more potent)": -0.485}
